The full list was thinned out, with hits kept by preference.
14-3-3g Raf: modulators of human 14-3-3 gamma - Raf peptide interaction; P61981; FP, 14-3-3gamma / TMR-pS259-Raf peptide binding; inhibition, % at 40 µM; 160,000 tested, 0.19% active; in the data active = inhibition above about 30%;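 also: 0% = protein plus tracer without compound and 100% = blank with tracer alone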
Target sequence (P61981 whole entry, looked up): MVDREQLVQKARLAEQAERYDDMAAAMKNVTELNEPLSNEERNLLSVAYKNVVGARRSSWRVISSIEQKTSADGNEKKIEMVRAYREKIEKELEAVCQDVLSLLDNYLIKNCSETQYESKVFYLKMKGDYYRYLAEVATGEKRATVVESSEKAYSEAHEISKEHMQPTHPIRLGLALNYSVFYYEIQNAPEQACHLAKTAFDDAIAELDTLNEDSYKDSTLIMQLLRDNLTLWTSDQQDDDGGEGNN
An asterisk follows results filed as active; + = active, no number; ! = not confirmed by another sample.

SMILES	14-3-3g Raf
COc1nc(-c2ccccc2)ccc1-c1noc(-c2ccc(F)cc2)n1	-6
c1ccc(CNc2ncnc3ccccc23)cc1	-5
Oc1ccc2ccccc2c1/C=N/n1cnnc1	-8
COc1ccc(OC)c(NC(=O)c2c(C)c(-c3ccccc3)nc3ccccc23)c1	53*
CC1CCN(c2cc(Nc3ccc(C(=O)O)cc3)c3c4c(onc24)-c2ccccc2C3=O)CC1	-427
CCSc1c(C(N)=O)ccc2c1C(=O)c1ccccc1C2=O	-42
CC12CC(NC(=O)N1CCc1ccccc1)c1cc(Br)ccc1O2 (stereo unspecified)	-22
Cc1ccc(NC(=O)CN2C(=O)C(C)Oc3ccccc32)nc1 (stereo unspecified)	-4
O=C(O)c1cc(N2Cc3ccccc3C2)ccc1O	81*
O=C(Nc1ccc2c(c1)CCC2)c1ccc2c(=O)n(CCc3ccccc3)c(=S)[nH]c2c1	5
O=C(NCc1cccnc1)c1cc2nc(-c3cccs3)cc(C(F)(F)Cl)n2n1	39*
CSc1nnc2c(n1)OC(c1ccc(C)cc1)Nc1ccccc1-2 (stereo unspecified)	6
CC(=O)N1c2ccc(S(=O)(=O)CCC(=O)Nc3ccc(Br)cc3C)cc2CC1C (stereo unspecified)	-11
CC1CCN(S(=O)(=O)N2CCC(C(=O)NCc3ccccn3)CC2)CC1	-4
O=C(NCc1ccc(Cl)cc1)C1CCCN(S(=O)(=O)c2cccc3nsnc23)C1 (stereo unspecified)	-10
O=C(CC1(O)C(=O)N(CCc2ccccc2)c2ccccc21)c1ccc(-c2ccccc2)cc1 (stereo unspecified)	-6
CC(C)CSc1nc2c(c(=O)[nH]c(=O)n2C)n1CC(O)COc1cccc2ccccc12 (stereo unspecified)	-5
CCOC(=O)C1=C(N)Oc2cc(O)ccc2C1c1cccnc1 (stereo unspecified)	-12
Cc1ccccc1CS(=O)(=O)Cc1ccc(C(=O)NCc2ccco2)o1	1
O=C1c2cccc3c(N4CCCCC4)ccc(c23)C(=O)N1c1ccccc1	4
Nc1cc2c3c(cccc3n1)C(=O)c1ccccc1-2	73*
COc1ccccc1N1CCN(C(=O)CCCCCn2c(=S)[nH]c3cc4c(cc3c2=O)OCO4)CC1	-14
CC1=CC(C)(C)N(C(=O)c2cccs2)c2ccc(OC(=O)c3cccs3)cc21	2
Cc1ccc(C)c(-n2c(SCC(=O)Nc3nnc(C)s3)nnc2-c2ccoc2C)c1	-6
CC(O)Cn1ccccc1=N (stereo unspecified)	-4
SMILES	14-3-3g Raf
O=C(Nc1ccc2c(c1)Nc1ccccc1CC2)c1ccccc1	-1
COc1ccc(N=CC=Cc2ccccc2Cl)cc1Cl	0
Cc1ccc(-c2nc3cc(N=Cc4cccc([N+](=O)[O-])c4O)ccc3o2)cc1C	-60
Fc1ccc(-c2nn(-c3ccccc3)cc2C=NCc2ccccc2)cc1	0
C=CCSc1nnc2c(n1)OC(c1cccc(F)c1)Nc1ccccc1-2 (stereo unspecified)	-98
O=C(C1CCC1)N1CCc2cc(S(=O)(=O)NCCCN3CCN(c4ccccc4F)CC3)ccc21	31*
Cc1nnc(N2C(=O)C(O)=C(C(=O)c3cccs3)C2c2cccc(Oc3ccccc3)c2)s1 (stereo unspecified)	-44
Cc1[nH]c2ccccc2c1C=Cc1nc2ccccc2c(=O)[nH]1	-59
COc1ccc(OC)c(NC(=O)CCN2CCCC(C)C2)c1 (stereo unspecified)	35*
O=C(NCc1ccccn1)C1CCN(S(=O)(=O)c2cnc[nH]2)CC1	59*!
COc1ccc(N2CC(C)Cn3c2nc2c3c(=O)n(CCc3ccccc3)c(=O)n2C)cc1 (stereo unspecified)	-3
CC(=O)c1c(C(C)=O)c(C)n(-c2ccc(C)c(NC(=O)c3ccc(F)cc3)c2)c1C	32*
O=C(Nc1cccc(Cl)c1)c1cc(S(=O)(=O)N2CCCC2)ccc1F	0
C=CCOc1cccc(C2Nc3ccccc3-c3nnc(SC)nc3O2)c1 (stereo unspecified)	134*
C=CCn1c(CCC(=O)O)ccc1-c1ccc(OC)cc1	-34
CCCCCCCNc1c2c3c(cccc3n(C)c1=O)C(=O)c1ccccc1-2	16
CCn1c2ccccc2c2cc(NC(=O)CCCN3C(=O)CCC3=O)ccc21	3
Cc1ccc(C)c(Cn2c(CCNC(=O)c3ccc(F)cc3)nc3ccccc32)c1	4
Cc1ccc(NC(=O)CSc2nc3ccc(NC(=O)c4ccccc4)cc3s2)cc1Cl	-23
CC(=O)C(CCC#N)(CCC#N)c1ccccc1	-13
CN1C(=O)c2cccc3c(S(=O)(=O)NCc4ccco4)ccc1c23	0
COc1ccccc1C1/C(=C(\O)c2ccc(Cl)cc2)C(=O)C(=O)N1CCCn1ccnc1 (stereo unspecified)	6
CCSc1nc2c(c(=O)n1Cc1ccco1)C1(CCCCC1)Cc1ccccc1-2	4
Cc1cc(=O)oc(C)c1C(=O)NCc1ccccn1	45*!
COc1ccc(NC(=O)c2c(C)c(-c3ccc(C)cc3)nc3ccccc23)cc1	-21

Screening data: PubChem BioAssay, Emory University Molecular Libraries Screening Center
